This passage reports AC50 and outcome results from PubChem BioAssay (EPA / NIEHS).

Active and inactive are the calls of the source. How the source made its calls: active means hit-call score of the fitted dose curve at least 0.9, where 1 is the maximum; inactive means score below 0.9.

Read-out in the assay: X-box binding protein 1 (XBP1), XBP1 (gene 7494)
The assay is described as follows: LTEA_HepaRG_XBP1: Life Technologies and Expression Analysis (LTEA) Assay for X-box binding protein 1 (XBP1) using HepaRG (AID 2283540). To be noted: mRNA level, 48 h; actives raise or lower the signal. The protocol:
LTEA_HepaRG is a cell based, multiplexed-readout assay that uses HepaRG, a human liver cell line, with measurements taken at 48 hours after chemical dosing on a 96-well plate.LTEA_HepaRG_XBP1 is one of 102 assay component(s) measured in the LTEA HepaRG cell culture assay. It is a marker of Diseases associated with XBP1 including Major Affective Disorder 7 and Bipolar Disorder.Data from the assay component LTEA_HepaRG_XBP1 was analyzed into 1 endpoint. This assay endpoint, LTEA_HepaRG_XBP1, was analyzed with bidirectional fitting relative to DMSO as the negative control and baseline of activity. Using a type of inducible reporter, measures of mRNA induction for gain or loss-of-signal activity can be used to understand regulation of transcription factor activity. To generalize the intended target to other relatable targets, this assay endpoint is annotated to the dna binding intended target family, where the subfamily is basic leucine zipper.
A total of 1060 chemcials from the ToxCast library were tested in eight-point concentration-response experiments. Cell culture and cytotoxicity assays were conducted at Thermo Fisher Scientific's Custom Services facility (Madison, WI). A single lot of human HepaRG cells (Thermo Fisher Scientific, Frederick, MD) was used for the cell culture experiments. 96-well format collagen type I coated plates of human HepaRG cells were prepared using established methods. Briefly, cryopreserved HepaRG cells were thawed, plated at a density of approximately 100,000 cells/well in HepaRG Thaw, Plate, and General Purpose media (HPRG770, Thermo Fisher Scientific), and incubated for 48 hours. 0.5% DMSO was selected as vehicle control to balance the requisite need of DMSO in HepaRG cultures to maintain differentiation (for example, baseline metabolism, proportions of hepatocytes vs. cholangiocytes), while enabling further hepatic receptor pathway activation (for example, PXR and CAR) in response to chemical exposure. 48 hours after plating, the culture medium was replaced with HepaRG Serum-Free Incudtion Media. Cells were exposed to each test chemical in duplicate and maintained in CO2 incubators for another 48 hours. Chemical plates were thawed to room temperature and 200x concentrations of treatment groups were prepared. 8-point conentration-reponse curves were made with the highest exposure at 100 uM, followed by half-log dilutions, all in 0.5% DMSO. Each test plate contained variouse controls, induction positive controls (1mM phenobarbital), cytotoxicity positive controls ([…] aflatoxin B1), vehicle controls (0.5% DMSO), and total lysis controls (0.5% DMSO). Cell morphology images were taken using an Essen IncuCyte FLR automated microscope, with six 96-well plates imaged in about 24 minutes. Images were captured and exported and JPEG files. Spent culture media was transfered to black-well plates for the LDH assay, and remaining media was sorted at -80 C for later use. Cells were treated with RLT buffer and frozen until shipped for gene expression analysis. Total RNA was isolated from the cell suspension in 75 uL of Buffer RLT (Qiagen, Germantown, MD 20874) by Quintiles/Expression Analysis (Durham, NC) using a custom isolation procedure. Total RNA from each plate well was transferred to a preamplification plate. Fluidigm's 96.96 Dynamic ArrayTM (Fluidigm, Amsterdam, the Netherlands) technology was used for gene expression analyses by quantitative reverse transcription polymerase chain reaction (qRT-PCR, performed by Quintiles/Expression Analysis, Durham, NC)89. Standard TaqManTM Assays (Applied Biosystems/ThermoFisher Scientific, Foster City, CA) were used to assess the expression of 93 genes selected based on their selectivity and sensitivity to important hepatic receptors known to be modulated by environmental chemicals; importance in human hepatocyte functionality; and hepatotoxicity. […]
The AC50 is the concentration giving half of the maximal activity seen. `CN(Cc1cnc2nc(N)nc(N)c2n1)c1ccc(C(=O)N[C@@H](CCC(=O)O)C(=O)O)cc1`: the AC50 was 0.0944 µM (active). For the compound `CN(C)CCOC(c1ccccc1)c1ccccc1`, the call was inactive. For `N=C(N)c1ccc(OCCCCCOc2ccc(C(=N)N)cc2)cc1`, the AC50 is 28.5 µM (active). Regarding `CCCCc1oc2ccccc2c1C(=O)c1cc(I)c(OCCN(CC)CC)c(I)c1`, the result was inactive. Consider `CCC(C)c1ccccc1O` (stereo unspecified), for which the outcome was inactive. For `CCCCC(CC)C(=O)O` (stereo unspecified), the compound was called inactive. As to `CC(=O)Nc1ccc(O)cc1`, the call was inactive. Consider `Cc1[nH]nc2c1N=C(c1ccccc1Cl)c1cc([N+](=O)[O-])ccc1N2`, for which the AC50 is 3.64 µM (active).

With `O=C(CCCN1CCC(O)(c2ccc(Cl)cc2)CC1)c1ccc(F)cc1`, the outcome was inactive. On the same count and under the same terms, the same measure for `O=C(c1ccccc1)c1ccccc1`: “inactive”; for `CCCCC=O`: “inactive”; for `OCC(CO)(CBr)CBr`: “inactive”.

With `CCCCCCCCCCCCOS(=O)(=O)O`, the compound was classed as inactive. In the case of `CCCCCCCCCCCCCCC`, the outcome was inactive. In the case of `O=C1NS(=O)(=O)c2ccccc21`, the call was inactive. Turning to `CS(=O)(=O)c1ccc([C@@H](CC2CCCC2)C(=O)Nc2cnccn2)cc1Cl`, the compound was called inactive.
